# Results as given in PubChem BioAssay AID2550 (Johns Hopkins Ion Channel Center, 2010).
# Out of some 310,000 compounds screened, about 380 (0.12%) were called active. This is one part of a sample in which actives are shown more often than they occur.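 The calls were made as follows: active = B-score of the integrated fluorescence ratio above library mean plus 3 SD, and starting fluorescence ratio within library mean plus 5 SD; inactive = the rest.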
# Target: Short transient receptor potential channel 6 (Mus musculus) (UniProt Q61143)
# Test: mouse TRPC6 channel activators, primary screen, cell-based, HEK293, membrane potential dye (AID 2550);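 also: higher score means more depolarization so channel activation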
# Conditions: HEK293-TRPC6 membrane potential dye fluorescence, at 10 µM; stronger effect = higher value
# Chain of Short transient receptor potential channel 6 (Mus musculus) (Q61143 whole entry, looked up): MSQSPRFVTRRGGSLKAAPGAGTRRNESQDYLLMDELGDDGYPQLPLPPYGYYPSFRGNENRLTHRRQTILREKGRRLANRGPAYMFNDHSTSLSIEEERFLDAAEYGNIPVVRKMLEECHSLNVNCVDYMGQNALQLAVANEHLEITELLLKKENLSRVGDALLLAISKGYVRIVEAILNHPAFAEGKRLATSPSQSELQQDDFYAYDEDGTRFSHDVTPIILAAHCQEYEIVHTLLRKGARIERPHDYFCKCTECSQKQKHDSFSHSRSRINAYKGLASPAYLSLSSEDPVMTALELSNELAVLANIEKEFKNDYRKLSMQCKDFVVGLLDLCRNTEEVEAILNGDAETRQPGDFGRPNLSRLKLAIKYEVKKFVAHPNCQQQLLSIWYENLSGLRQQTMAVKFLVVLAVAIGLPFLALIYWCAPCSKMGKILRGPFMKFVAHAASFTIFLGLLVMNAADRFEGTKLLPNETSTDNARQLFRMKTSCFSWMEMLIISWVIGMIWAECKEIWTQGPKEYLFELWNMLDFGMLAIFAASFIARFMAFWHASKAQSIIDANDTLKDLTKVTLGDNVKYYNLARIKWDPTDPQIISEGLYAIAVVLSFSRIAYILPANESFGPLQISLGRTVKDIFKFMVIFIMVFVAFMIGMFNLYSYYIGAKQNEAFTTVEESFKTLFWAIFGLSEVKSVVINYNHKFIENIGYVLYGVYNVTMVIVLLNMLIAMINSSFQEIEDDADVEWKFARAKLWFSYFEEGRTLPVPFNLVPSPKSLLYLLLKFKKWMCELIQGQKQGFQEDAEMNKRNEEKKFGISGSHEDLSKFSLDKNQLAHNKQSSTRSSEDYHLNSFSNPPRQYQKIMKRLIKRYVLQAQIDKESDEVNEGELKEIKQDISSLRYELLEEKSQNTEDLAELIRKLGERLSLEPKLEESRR
row,SMILES,B-score
1,CC(=O)Nc1ccc(NC(=O)COc2ccc(S(=O)(=O)NC(C)c3ccccc3)cc2)cc1 (configuration not stated),inactive
2,Cc1nnc(NC(=O)Cn2c(=O)sc3ccccc32)s1,inactive
3,O=S(=O)(NC(=S)Nc1ccccc1)c1ccc(F)cc1,inactive
4,CC(C)(C)n1nnnc1C(c1ccc2ncccc2c1)N1CCSCC1 (configuration not stated),12.7 (active)
5,Cc1cccc(NC(=O)Nc2ccc3c(c2)OCO3)n1,inactive
6,CCOC(=O)c1sc2nc(C)[nH]c(=O)c2c1C,inactive
7,Cc1ccc(CNC(=O)c2ccccc2CCc2ccccc2)cc1,inactive
8,CC(=O)Nc1ccc(CN2CCC(Oc3ccc(C(=O)N4CCCC4)cc3)CC2)cc1,inactive
9,COc1ccc(-c2nnc(NC(=O)CS(=O)(=O)c3ccc(Cl)cc3)o2)c(OC)c1,13.4 (active)
10,COc1nc(N(C)C)nc(N2CC(=O)N(CCNS(=O)(=O)c3ccc(C)cc3)C2=N)n1,inactive
11,O=C(NCCS(=O)(=O)NCc1ccc(Cl)cc1)c1ccccc1,inactive
12,CN(c1ccccc1)c1ccc(/C=c2\s/c(=C(/C#N)C(=O)C(C)(C)C)n(Cc3ccco3)c2=O)cc1,33.3 (active)
13,Cc1ccc(NC(=O)CN2C(=O)NC(C)(c3ccc(Cl)cc3)C2=O)c(Br)c1 (configuration not stated),inactive
14,CCOc1ccc(NC(=O)C2CCN(C(=O)N3CCOc4ccccc43)CC2)cc1,inactive
15,CC(=O)c1c(N2CCN(c3ccc(F)cc3)CC2)nc(=S)n(-c2ccccc2)c1C,inactive
16,CCOc1ccc(CN(C)C(=O)c2ccc(=O)[nH]c2)cc1,inactive
17,CCOC(=O)N1CCC(O)(c2cc(C)c(C)cc2C)CC1,inactive
18,O=C(CCN1C(=O)C2CCCCC2C1=O)Nc1ccc(OC(F)F)cc1 (configuration not stated),inactive
19,Oc1ccc(CNc2ccccc2O)cc1,inactive
20,COc1ccc(CN2CCC(c3nc4ccc(Cl)cc4[nH]3)CC2)cc1,inactive
21,CC(C)(C)n1nnnc1C(c1ccc(Cl)cc1)N1CCSCC1 (configuration not stated),inactive
22,O=C(NC1CCCCC1)C1CC(=O)N(CCc2ccccc2)C1 (configuration not stated),inactive
23,O=C(CN1C(=O)NC2(CCCCC2)C1=O)NCCc1c[nH]c2ccccc12,inactive

row,SMILES,B-score
1,CC1=C(N2CCN(c3ncccn3)CC2)CCC1=O,inactive
2,CCOCCCNCc1ccc(OCc2ccc(F)cc2)c(OC)c1,inactive
3,N#Cc1ccc(-c2ccc(Cl)cc2)nc1Oc1ccc(F)cc1,inactive
4,CN1CCN(CCCCOc2ccccc2-c2ccccc2)CC1,inactive
5,Cn1c(SCC(=O)Nc2ccc(Cl)cc2)nc(O)cc1=O,inactive
6,Cc1cc(/C=N/n2cnnc2)c(C)n1-c1ccc2ncccc2c1,inactive
7,CCOC(=O)/C(N=Nc1cc(C(=O)O)cc(C(=O)O)c1)=C(\O)CCl,inactive
8,CCn1ccnc1CNC(=O)CC1C(=O)NCCN1Cc1ccc(F)cc1Cl (configuration not stated),inactive
9,Nc1ccc(SCCN2C(=O)c3ccccc3C2=O)cc1,inactive
10,COc1cc(OC)c(C2=NOC(C(=O)Nc3c(C)n(C)n(-c4ccccc4)c3=O)C2)cc1Cl (configuration not stated),inactive
11,CCC(=O)c1ccc(OCC(=O)OCC(=O)NC2CCCCCC2)cc1,inactive
12,CC(=O)c1c(C)[nH]c(C(=O)N2CCN(S(=O)(=O)c3ccc(F)c(F)c3)CC2)c1C,inactive
13,O=C1NC(=O)C(c2ccc(Cl)cc2)N1 (configuration not stated),inactive
14,Nc1ccc(Cl)c(S(=O)(=O)Nc2ccccc2Cl)c1,inactive
15,CC(=O)N/C(=C/c1ccc(Cl)cc1)C(=O)NCCc1c[nH]c2ccccc12,inactive
16,Cc1ccc(CNC(=O)Cn2c(=O)c3sccc3n(Cc3cccc([N+](=O)[O-])c3)c2=O)cc1,inactive
17,OCc1nc(CO)n(Cc2ccccc2)n1,inactive
18,COc1cc(CNCCN(C)C)ccc1OCc1c(F)cccc1Cl,12.5 (active)
19,COc1ccc2[nH]c(=O)c(CNc3ccc(C)c(C)c3)cc2c1,inactive
20,Cc1ccc(-c2ccc(/C=N/NC(=O)CN3CCOCC3)o2)cc1[N+](=O)[O-],inactive
21,Cc1nc2c(-c3ccc(F)cc3)c(C)nn2c(C)c1CCC(=O)NCc1ccco1,inactive
22,CCOCCCN1C(=O)C2C(C(=O)Nc3ccc(OCC)cc3)C3C=CC2(O3)C1C(=O)NC1CCCCC1 (configuration not stated),inactive
23,O=C(Nc1ccccc1Cl)c1ccccc1S(=O)(=O)c1ccccc1[N+](=O)[O-],inactive

row,SMILES,B-score
1,O=[N+]([O-])c1cccc(/C=N/Nc2ncc(Br)cn2)c1,inactive
2,O=C(Nc1ccc(N2CCCC2=O)cc1)c1cncc(Br)c1,inactive
3,CCC1OC(c2ccc([N+](=O)[O-])cc2)=Nc2ccccc21 (configuration not stated),inactive
4,COc1ccccc1CN1CCN(C(c2ccccc2)c2ccccc2)CC1,inactive
5,Cc1c(S(=O)(=O)NC(C)c2ccccc2)c(=O)n(C)c(=O)n1C (configuration not stated),inactive
6,Cc1cccc(C)c1NC(=O)CSc1nc2c([nH]1)c(=O)n(C)c(=O)n2C,inactive
7,CN(C)c1ccnc2sc(C(=O)c3ccccc3)c(N)c12,inactive
8,Cc1sc(NC(=O)C2C3CCC(O3)C2C(=O)O)c(C(=O)OC(C)C)c1-c1ccc(Cl)cc1 (configuration not stated),inactive
9,COc1ccc2oc(C(=O)NCC(Cc3ccccc3)N(C)C)c(C)c2c1 (configuration not stated),inactive
10,CCn1cc(C(=O)NCCO)c(=O)c2cc(F)c(N3CCN(C)CC3)cc21,inactive
11,O=C(O)CC(Cn1cnnn1)c1ccccc1 (configuration not stated),inactive
12,COc1cc(/C=C2/SC(=S)N(Cc3ccccc3)C2=O)cc(OC)c1O,inactive
13,CC1(C)OC(=O)C(=CSc2ccc(C(C)(C)C)cc2)C(=O)O1,inactive
14,Cc1nn(-c2ccccc2)c2sc(C(=O)N(Cc3ccco3)C(C)C(=O)NC(C)(C)C)cc12 (configuration not stated),inactive
15,O=[N+]([O-])c1cc(Cl)cc(/C=N/NC(=S)Nc2cc(S(=O)(=O)N3CCOCC3)ccc2Cl)c1O,inactive
16,O=C(N/N=C/c1ccc(Cl)c(Cl)c1)c1ccc2nc[nH]c2c1,inactive
17,CC(C)NC(=O)c1ccc(Sc2ccccc2)c([N+](=O)[O-])c1,inactive
18,CCN(CC)CCNCc1ccc(OCc2ccc(Cl)nc2)c(OC)c1,inactive
19,COc1cccc(-c2cccc(NC(=O)C3CCN(C4CCC4)CC3)c2)c1,inactive
20,CC(C)(C)n1nnnc1C(c1ccccc1F)N1CCN(C(=O)c2ccco2)CC1 (configuration not stated),inactive
21,COC(=O)c1ccc(NC(=O)CSc2nnc(CNc3ccc(OC)cc3)n2C)cc1,inactive
